About 8,800 targets were measured; listed, in parts, are those with a hit and a random draw of the rest. About 0.5% of all pairs of compound and target were hits. A number with no mark means an inactive call.
Columns and labels:
Test in all cases: log2 fold change, soluble protein after heating vs DMSO (PISA); higher = thermal stabilisation; K562 lysate, 10 uM; active = over 0.2 and 3.5 SD of the protein, either way, in both replicates (recomputed)
vemurafenib = compound: CCCS(=O)(=O)Nc1ccc(F)c(C(=O)c2c[nH]c3ncc(-c4ccc(Cl)cc4)cc23)c1F [vemurafenib]
Method in brief: (§1)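 Following dounce homogenisation of K562 pellets in PBS pH 7.4 with 1 mM MgCl2, crude extract at 1 mg/mL protein was incubated for 30 min with 10 μM compound. Aliquots were then heated for 3 min over 48°C-58°C and pooled, NP-40 was added to 0.5% at 4°C, and soluble protein was recovered as the supernatant at 21,000xg for 90 min. Channel-sum-equalised TMTpro 16plex LC-MS/MS quantified this protein. Each value, from duplicates, is a log-two fold change in thermal stability relative to solvent controls.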

[1] = compound: CCCS(=O)(=O)Nc1ccc(F)c(C(=O)c2c[nH]c3ncc(Cl)cc23)c1F
Method in brief: as §1

barasertib = compound: CCN(CCCOc1ccc2c(Nc3cc(CC(=O)Nc4cccc(F)c4)[nH]n3)ncnc2c1)CCOP(=O)(O)O [barasertib]
Method in brief: as §1

[2] = compound: CC[C@@H]1C(=O)N(C)c2cnc(Nc3ccc(C(=O)NC4CCN(C)CC4)cc3OC)nc2N1C1CCCC1
Method in brief: as §1

volasertib = compound: CC[C@@H]1C(=O)N(C)c2cnc(Nc3ccc(C(=O)N[C@H]4CC[C@H](N5CCN(CC6CC6)CC5)CC4)cc3OC)nc2N1C(C)C [volasertib]
Method in brief: as §1

[3] = compound: CCn1c(C(=O)N(C2CC2)C2CC2)cc2c3c(ncn3C)c(Nc3cc(C)n(C)n3)nc21
Method in brief: as §1

[4] = compound: CCn1cc(-c2ccnc3[nH]c(-c4cccc(CN(C)C)c4)cc23)c(-c2ccc(NC(=O)N(C)C)cc2)n1
Method in brief: as §1

[5] = compound: CN1CCC(CNc2ccc3ncc(-c4cccc(OC(F)(F)F)c4)n3n2)CC1
Method in brief: as §1

saracatinib = compound: CN1CCN(CCOc2cc(OC3CCOCC3)c3c(Nc4c(Cl)ccc5c4OCO5)ncnc3c2)CC1 [saracatinib]
Method in brief: as §1

sotrastaurin = compound: CN1CCN(c2nc(C3=C(c4c[nH]c5ccccc45)C(=O)NC3=O)c3ccccc3n2)CC1 [sotrastaurin]
Method in brief: as §1

Sequence of UniProt O75477 (O75477 whole entry, looked up): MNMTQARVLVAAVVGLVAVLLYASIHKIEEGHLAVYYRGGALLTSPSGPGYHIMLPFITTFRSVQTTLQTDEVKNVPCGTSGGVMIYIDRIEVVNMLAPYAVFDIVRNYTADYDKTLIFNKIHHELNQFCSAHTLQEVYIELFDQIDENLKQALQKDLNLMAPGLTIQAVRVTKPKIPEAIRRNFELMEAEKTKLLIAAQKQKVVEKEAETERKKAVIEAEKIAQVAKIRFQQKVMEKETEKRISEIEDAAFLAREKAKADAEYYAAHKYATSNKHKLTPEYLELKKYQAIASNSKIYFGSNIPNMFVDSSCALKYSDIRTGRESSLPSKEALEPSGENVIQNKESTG
Sequence of UniProt Q14C86 (Q14C86 whole entry, looked up): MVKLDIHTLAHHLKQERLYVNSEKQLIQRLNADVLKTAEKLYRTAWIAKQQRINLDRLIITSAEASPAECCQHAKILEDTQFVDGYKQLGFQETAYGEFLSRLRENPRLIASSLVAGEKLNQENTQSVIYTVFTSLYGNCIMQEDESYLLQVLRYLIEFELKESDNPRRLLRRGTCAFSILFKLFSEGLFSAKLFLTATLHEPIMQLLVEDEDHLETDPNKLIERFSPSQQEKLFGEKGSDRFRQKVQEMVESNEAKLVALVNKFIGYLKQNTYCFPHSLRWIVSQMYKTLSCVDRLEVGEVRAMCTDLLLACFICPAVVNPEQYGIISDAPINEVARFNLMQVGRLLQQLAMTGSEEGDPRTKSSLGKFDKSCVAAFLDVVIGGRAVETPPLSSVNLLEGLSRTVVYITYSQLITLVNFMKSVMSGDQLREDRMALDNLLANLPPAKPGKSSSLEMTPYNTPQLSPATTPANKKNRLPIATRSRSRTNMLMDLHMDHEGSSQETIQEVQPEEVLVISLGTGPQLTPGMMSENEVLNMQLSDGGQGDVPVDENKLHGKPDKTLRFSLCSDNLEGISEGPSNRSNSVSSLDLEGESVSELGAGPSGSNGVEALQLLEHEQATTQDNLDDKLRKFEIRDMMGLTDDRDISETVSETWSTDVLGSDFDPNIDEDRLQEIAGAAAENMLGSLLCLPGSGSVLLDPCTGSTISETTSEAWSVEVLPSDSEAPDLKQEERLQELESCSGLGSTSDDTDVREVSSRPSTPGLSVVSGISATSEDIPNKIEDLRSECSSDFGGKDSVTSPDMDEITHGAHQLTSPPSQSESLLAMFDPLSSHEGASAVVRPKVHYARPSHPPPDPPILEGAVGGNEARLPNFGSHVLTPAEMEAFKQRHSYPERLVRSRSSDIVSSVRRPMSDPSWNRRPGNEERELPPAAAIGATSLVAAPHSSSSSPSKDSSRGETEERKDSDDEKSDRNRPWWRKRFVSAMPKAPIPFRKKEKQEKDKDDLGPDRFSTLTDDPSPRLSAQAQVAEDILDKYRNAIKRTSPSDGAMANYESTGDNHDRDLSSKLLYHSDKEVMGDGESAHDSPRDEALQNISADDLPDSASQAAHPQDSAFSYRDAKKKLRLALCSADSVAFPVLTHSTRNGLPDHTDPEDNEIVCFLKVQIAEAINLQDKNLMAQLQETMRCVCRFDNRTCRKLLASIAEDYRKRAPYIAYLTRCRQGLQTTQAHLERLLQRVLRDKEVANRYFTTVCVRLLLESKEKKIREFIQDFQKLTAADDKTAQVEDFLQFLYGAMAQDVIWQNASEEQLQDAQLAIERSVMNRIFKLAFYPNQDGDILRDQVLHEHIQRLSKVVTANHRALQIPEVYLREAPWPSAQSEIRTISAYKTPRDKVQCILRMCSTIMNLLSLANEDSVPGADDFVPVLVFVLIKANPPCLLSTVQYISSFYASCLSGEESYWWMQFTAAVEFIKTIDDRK
Sequence of UniProt Q9NYY8 (Q9NYY8 whole entry, looked up): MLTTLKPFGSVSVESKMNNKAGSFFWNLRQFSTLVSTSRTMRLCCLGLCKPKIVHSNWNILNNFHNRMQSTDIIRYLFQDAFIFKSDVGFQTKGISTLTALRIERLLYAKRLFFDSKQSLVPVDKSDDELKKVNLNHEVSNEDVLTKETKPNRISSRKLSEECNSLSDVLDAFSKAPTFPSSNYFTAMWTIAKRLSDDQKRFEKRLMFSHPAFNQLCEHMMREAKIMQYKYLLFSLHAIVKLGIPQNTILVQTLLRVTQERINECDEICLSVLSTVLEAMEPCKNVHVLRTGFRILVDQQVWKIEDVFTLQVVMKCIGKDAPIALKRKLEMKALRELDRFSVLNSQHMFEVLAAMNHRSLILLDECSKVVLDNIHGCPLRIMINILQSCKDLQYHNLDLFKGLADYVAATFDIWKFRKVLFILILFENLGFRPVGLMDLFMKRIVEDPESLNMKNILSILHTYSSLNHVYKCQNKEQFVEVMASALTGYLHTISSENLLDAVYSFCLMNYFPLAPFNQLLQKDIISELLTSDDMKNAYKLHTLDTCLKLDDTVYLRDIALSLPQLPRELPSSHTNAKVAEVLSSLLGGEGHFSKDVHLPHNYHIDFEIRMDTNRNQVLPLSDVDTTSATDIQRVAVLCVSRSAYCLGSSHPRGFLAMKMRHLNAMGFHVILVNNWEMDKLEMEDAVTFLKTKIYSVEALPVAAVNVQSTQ
Sequence of UniProt Q6P2E9 (Q6P2E9 whole entry, looked up): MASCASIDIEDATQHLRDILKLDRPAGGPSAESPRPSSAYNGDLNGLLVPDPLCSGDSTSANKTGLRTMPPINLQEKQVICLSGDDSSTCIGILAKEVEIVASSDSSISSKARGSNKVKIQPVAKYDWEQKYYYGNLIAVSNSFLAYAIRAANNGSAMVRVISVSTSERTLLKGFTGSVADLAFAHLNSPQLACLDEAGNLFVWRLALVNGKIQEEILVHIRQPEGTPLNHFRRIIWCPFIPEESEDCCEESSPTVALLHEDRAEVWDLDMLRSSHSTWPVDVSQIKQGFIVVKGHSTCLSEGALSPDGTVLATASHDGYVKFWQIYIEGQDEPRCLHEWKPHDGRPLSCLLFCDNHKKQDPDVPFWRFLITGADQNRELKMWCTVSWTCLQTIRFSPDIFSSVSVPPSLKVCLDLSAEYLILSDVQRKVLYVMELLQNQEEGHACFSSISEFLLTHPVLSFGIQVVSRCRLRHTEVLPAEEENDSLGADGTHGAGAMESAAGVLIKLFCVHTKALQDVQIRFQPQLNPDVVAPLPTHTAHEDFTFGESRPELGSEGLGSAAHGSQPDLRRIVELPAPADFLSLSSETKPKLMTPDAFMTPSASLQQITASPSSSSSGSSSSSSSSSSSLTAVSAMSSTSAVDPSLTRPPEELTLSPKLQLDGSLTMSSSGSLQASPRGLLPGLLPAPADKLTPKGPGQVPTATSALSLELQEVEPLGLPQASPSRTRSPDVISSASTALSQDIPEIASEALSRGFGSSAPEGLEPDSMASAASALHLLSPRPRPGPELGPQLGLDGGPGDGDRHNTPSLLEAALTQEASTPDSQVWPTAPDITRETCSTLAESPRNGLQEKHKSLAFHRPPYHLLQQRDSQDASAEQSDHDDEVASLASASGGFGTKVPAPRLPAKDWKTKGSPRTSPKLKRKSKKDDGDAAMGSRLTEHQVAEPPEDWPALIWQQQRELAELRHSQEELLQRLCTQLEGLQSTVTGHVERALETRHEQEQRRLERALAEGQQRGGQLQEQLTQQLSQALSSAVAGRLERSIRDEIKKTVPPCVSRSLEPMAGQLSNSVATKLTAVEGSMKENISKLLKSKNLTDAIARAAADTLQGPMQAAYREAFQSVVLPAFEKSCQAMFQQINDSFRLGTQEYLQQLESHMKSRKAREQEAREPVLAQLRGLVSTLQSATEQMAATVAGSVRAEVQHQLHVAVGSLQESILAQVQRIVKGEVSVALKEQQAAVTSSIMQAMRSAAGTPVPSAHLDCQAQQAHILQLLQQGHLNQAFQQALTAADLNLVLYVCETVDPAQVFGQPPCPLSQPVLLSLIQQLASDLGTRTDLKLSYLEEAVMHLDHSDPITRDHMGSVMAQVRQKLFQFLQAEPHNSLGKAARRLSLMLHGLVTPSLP
Sequence of UniProt Q9UK97 (Q9UK97 whole entry, looked up): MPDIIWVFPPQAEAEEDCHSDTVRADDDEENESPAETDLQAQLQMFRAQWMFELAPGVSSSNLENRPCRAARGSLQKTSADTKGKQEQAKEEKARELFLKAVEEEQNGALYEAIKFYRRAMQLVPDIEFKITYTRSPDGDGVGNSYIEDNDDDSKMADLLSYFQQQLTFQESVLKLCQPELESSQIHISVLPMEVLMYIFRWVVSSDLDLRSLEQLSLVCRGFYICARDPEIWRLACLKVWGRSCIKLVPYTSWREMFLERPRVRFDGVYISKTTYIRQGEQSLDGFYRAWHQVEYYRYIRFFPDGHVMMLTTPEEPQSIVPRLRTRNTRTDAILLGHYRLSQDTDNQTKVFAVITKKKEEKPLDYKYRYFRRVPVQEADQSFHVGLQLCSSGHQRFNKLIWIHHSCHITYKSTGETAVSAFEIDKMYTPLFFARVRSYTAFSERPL
Sequence of UniProt Q9NRY5 (Q9NRY5 whole entry, looked up): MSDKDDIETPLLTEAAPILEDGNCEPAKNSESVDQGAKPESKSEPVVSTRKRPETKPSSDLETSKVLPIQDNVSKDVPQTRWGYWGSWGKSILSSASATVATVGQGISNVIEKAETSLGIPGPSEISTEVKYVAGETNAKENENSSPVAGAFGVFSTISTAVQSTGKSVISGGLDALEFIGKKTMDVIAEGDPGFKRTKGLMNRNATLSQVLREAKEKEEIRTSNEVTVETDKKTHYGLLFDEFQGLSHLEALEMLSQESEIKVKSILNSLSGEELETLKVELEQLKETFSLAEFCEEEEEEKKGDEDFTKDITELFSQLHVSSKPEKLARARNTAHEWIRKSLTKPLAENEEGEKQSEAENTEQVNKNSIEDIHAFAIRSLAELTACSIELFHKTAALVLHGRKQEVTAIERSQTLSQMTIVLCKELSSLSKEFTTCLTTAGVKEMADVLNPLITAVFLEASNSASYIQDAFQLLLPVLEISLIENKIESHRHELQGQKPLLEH
Sequence of UniProt Q6P4F2 (Q6P4F2 whole entry, looked up): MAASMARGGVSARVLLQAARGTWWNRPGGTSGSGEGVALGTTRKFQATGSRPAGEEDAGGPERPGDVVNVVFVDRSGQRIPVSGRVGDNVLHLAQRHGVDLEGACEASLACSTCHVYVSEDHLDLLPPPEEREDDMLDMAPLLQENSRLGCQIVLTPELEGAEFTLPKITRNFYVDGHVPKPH

Target | log2 fold change (vemurafenib) | log2 fold change [1] | log2 fold change (barasertib) | log2 fold change [2] | log2 fold change (volasertib) | log2 fold change [3] | log2 fold change [4] | log2 fold change [5] | log2 fold change (saracatinib) | log2 fold change (sotrastaurin)
FASTKD2 (UniProt Q9NYY8) | -0.014 | -0.002 | 0.037 | 0.004 | -0.036 | 0.011 | -0.072 | 0.03 | 0.012 | 0.014
ERLIN1 (UniProt O75477) | 0.01 | 0.013 | 0.008 | -0.037 | -0.029 | 0.033 | 1.01 | -0.059 | 0.041 | -0.023
EXOC2 (UniProt Q96KP1) | 0.018 | 0.109 | 0.041 | -0.028 | -0.043 | 0.031 | 0.017 | -0.094 | 0.034 | 0.049
EIF2AK2 (UniProt P19525) | 0.025 | 0.012 | -0.038 | -0.09 | -0.03 | -0.008 | -0.081 | 0.067 | -0.011 | 0.007
GFPT1 (UniProt Q06210) | 0.014 | 0.02 | 0.009 | -0.026 | -0.036 | 0.007 | 0.009 | -0.042 | 0.009 | -0.014
FDX2 (UniProt Q6P4F2) | 0.022 | -0.011 | 0.166 | 0.069 | 0.038 | -0.047 | -0.264 | -0.003 | -0.122 | -0.027
G6PD isoform 2 (UniProt P11413) | 0.003 | 0.008 | -0.029 | -0.02 | -0.061 | 0.016 | 0.063 | -0.04 | 0.032 | -0.017
FASTKD5 (UniProt Q7L8L6) | -0.003 | 0.008 | -0.047 | 0.073 | -0.065 | 0.028 | 0.082 | -0.245 | 0.043 | -0.026
FAM98A (UniProt Q8NCA5) | 0.063 | 0.032 | -0.016 | 0.045 | -0.029 | -0.005 | 0.088 | -0.08 | -0.028 | 0.017
GEMIN4 (UniProt P57678) | 0.036 | 0.025 | 0.041 | -0.037 | -0.053 | 0.023 | -0.168 | -0.091 | 0.091 | 0.041
EDC4 (UniProt Q6P2E9) | 0.053 | 0.004 | 0.026 | -0.013 | -0.015 | 0.015 | -0.055 | 0.001 | 0.011 | 0.011
GAPVD1 isoform 6 (UniProt Q14C86) | 0.011 | 0.006 | 0.01 | -0.077 | -0.036 | 0.027 | 0.046 | -0.083 | 0.014 | 0.012
FBXO9 (UniProt Q9UK97) | -0.025 | 0.007 | 0.116 | 0.135 | -0.012 | -0.015 | 0.049 | -0.083 | -0.013 | 0.021
DST (UniProt Q03001) | 0.23 | 0.021 | 0.083 | 0.021 | -0.045 | -0.073 | -0.174 | 0.076 | 0.052 | -0.024
ENO1 isoform 2 (UniProt P06733) | 0.02 | -0.005 | -0.09 | 0.073 | 0.004 | -0.021 | -0.263 | 0.269 (active) | 0.01 | 0.01
GCLM (UniProt P48507) | 0.014 | 0.025 | -0.007 | 0 | -0.015 | -0.013 | -0.011 | -0.012 | 0.011 | -0.022
GEMIN5 (UniProt Q8TEQ6) | 0.006 | 0.008 | 0.004 | -0.085 | -0.069 | 0.066 | -0.052 | -0.061 | 0.018 | 0.015

Target | log2 fold change (vemurafenib) | log2 fold change [1] | log2 fold change (barasertib) | log2 fold change [2] | log2 fold change (volasertib) | log2 fold change [3] | log2 fold change [4] | log2 fold change [5] | log2 fold change (saracatinib) | log2 fold change (sotrastaurin)
FNTB (UniProt P49356) | 0.055 | -0.009 | -0.036 | 0.285 (active) | 0.005 | 0.037 | -0.036 | 0.016 | 0.016 | 0.042
FAM114A2 (UniProt Q9NRY5) | 0.054 | 0.049 | 0.086 | 0.131 | -0.013 | 0.014 | 0.049 | -0.039 | 0.03 | 0.033
FKBP8 isoform 2 (UniProt Q14318) | -0.037 | -0.01 | 0.366 | -0.045 | 0.005 | -0.029 | 0.033 | -0.084 | -0.022 | 0.006
EIF2B4 isoform 2 (UniProt Q9UI10) | -0.034 | 0.02 | 0.006 | -0.038 | -0.017 | -0.004 | -0.02 | 0.002 | 0.006 | -0.004
ECH1 (UniProt Q13011) | -0.003 | -0.025 | -0.008 | -0.019 | 0.041 | -0.007 | -0.07 | 0.348 (active) | -0.047 | 0.608 (active)
GCDH (UniProt Q92947) | 0.031 | 0.025 | -0.054 | 0.002 | 0.022 | -0.003 | -0.07 | -0.077 | -0.041 | -0.041
FBXO30 (UniProt Q8TB52) | -0.065 | 0.02 | 0.015 | -0.026 | -0.042 | 0.009 | 0.208 | -0.115 | -0.015 | -0.013
GAPDH (UniProt P04406) | -0.031 | 0.002 | -0.016 | -0.006 | -0.002 | -0.009 | 0.042 | -0.032 | 0 | -0.01
FKBP1A (UniProt P62942) | -0.138 | -0.028 | 0.092 | 0.107 | 0.163 | -0.036 | -0.854 (active) | 0.146 | 0.052 | -0.017
GABPB1 isoform 3 (UniProt Q06547) | 0.057 | 0.074 | 0.141 | -0.048 | -0.11 | -0.016 | -0.042 | -0.028 | -0.006 | -0.022
FYN (UniProt P06241) | -0.036 | -0.01 | 0.065 | -0.351 | 0.046 | 0.033 | 0.048 | 0.22 | – | 0.023
GAA (UniProt P10253) | 0.068 | -0.101 | -0.063 | -0.006 | 0.015 | -0.021 | 0.122 | 0.027 | – | -0.039
EXOC3 (UniProt O60645) | 0.049 | 0.021 | 0.02 | -0.081 | -0.086 | 0.045 | -0.057 | -0.001 | 0.004 | 0.03
EPN2 (UniProt O95208) | 0.019 | 0.027 | 0.043 | 0.044 | 0.016 | -0.002 | -0.417 (active) | 0.08 | 0.004 | 0.002
DSN1 (UniProt Q9H410) | 0 | 0.043 | 0.007 | 0.034 | 0.001 | 0.001 | -0.017 | 0.01 | 0.034 | 0.003
EPB41, A0A2R8Y783 | 0.129 | 0.063 | 0.112 | -0.141 | 0.057 | – | -0.136 | -0.048 | 0.075 | –
